Test in all cases: DAPPL (digital affinity profiling via proximity ligation, sequencing); 10 mM Tris-HCl pH 7.5, 50 mM NaCl, 1 mM DTT, 4% glycerol, room temperature, 30 min; GST-TFs on glutathione beads, 16-mer random dsDNA library, 0.1% formaldehyde crosslink after washing; high values mean tight binding
In test [1] the target is T1, FLI1 (Homo sapiens, UniProt Q01543 1-452).
T1 sequence: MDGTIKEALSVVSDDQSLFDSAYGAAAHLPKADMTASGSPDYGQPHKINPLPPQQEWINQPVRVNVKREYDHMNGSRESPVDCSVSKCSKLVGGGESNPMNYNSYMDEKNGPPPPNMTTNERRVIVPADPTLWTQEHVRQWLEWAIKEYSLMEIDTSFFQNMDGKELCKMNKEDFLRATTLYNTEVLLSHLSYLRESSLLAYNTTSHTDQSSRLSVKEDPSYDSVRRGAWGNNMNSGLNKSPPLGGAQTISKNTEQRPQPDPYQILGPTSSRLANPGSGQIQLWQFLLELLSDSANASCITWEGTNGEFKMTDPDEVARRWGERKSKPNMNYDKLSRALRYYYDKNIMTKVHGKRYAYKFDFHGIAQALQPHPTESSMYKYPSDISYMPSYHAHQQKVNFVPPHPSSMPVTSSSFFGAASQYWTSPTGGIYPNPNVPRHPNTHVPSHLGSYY
Conditions: protein: recombinant; tags: N-terminal GST; dsDNA, one strand shown. Put shortly: (§1)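 In yeast, human transcription factors were expressed with a GST fusion, then pulled down on glutathione beads and given DNA barcodes. Pooled with a tag-only sample, they were exposed to 200 nmole of a 16-mer random double-stranded DNA library (Tris/NaCl/DTT/glycerol buffer, room temperature, 30 min), washed, crosslinked with 0.1% formaldehyde, proximity-ligated using BsaI/T4 ligase for 1 h at 37 °C, PCR-amplified and read on an Illumina NextSeq500. Each hexamer's frequency of reads for a factor, divided by the matching frequency for the tag-only sample, gives the binding signal.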

Test [2] addresses T2, ELK1 (Homo sapiens, UniProt P19419 1-428).
T2 sequence: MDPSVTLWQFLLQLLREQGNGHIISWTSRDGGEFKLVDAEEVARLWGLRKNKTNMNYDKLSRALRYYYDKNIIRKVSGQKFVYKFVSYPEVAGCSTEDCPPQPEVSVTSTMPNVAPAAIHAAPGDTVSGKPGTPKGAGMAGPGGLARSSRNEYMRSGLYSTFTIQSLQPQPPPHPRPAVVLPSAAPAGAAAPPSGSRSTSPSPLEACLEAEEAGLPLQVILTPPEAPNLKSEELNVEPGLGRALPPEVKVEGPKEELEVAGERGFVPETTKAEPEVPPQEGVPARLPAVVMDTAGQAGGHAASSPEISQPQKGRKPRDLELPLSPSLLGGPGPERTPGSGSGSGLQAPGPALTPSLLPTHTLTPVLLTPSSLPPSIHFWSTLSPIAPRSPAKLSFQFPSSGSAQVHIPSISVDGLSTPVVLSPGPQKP
Conditions: protein: recombinant; tags: N-terminal GST; dsDNA, one strand shown. In short, it runs like this: as §1

The target in test [3] is T3, GABPA (Homo sapiens, UniProt Q06546 1-454).
T3 sequence: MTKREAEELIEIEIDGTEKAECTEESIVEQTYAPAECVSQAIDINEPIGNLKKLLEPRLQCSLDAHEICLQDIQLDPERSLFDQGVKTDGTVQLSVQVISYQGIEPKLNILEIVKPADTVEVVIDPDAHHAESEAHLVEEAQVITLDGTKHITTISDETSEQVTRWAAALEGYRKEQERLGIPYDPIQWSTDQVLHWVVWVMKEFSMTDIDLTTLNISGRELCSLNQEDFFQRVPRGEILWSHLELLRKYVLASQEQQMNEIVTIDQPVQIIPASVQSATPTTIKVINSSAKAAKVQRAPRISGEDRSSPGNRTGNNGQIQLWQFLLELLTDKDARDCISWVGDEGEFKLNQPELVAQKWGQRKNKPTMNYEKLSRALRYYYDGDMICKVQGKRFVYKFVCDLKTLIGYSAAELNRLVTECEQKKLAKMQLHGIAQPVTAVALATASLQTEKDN
To be noted: protein: recombinant; tags: N-terminal GST; dsDNA, one strand shown. Put shortly: as §1

The target in test [4] is T4, ERG (Homo sapiens, UniProt P11308 1-479).
T4 sequence: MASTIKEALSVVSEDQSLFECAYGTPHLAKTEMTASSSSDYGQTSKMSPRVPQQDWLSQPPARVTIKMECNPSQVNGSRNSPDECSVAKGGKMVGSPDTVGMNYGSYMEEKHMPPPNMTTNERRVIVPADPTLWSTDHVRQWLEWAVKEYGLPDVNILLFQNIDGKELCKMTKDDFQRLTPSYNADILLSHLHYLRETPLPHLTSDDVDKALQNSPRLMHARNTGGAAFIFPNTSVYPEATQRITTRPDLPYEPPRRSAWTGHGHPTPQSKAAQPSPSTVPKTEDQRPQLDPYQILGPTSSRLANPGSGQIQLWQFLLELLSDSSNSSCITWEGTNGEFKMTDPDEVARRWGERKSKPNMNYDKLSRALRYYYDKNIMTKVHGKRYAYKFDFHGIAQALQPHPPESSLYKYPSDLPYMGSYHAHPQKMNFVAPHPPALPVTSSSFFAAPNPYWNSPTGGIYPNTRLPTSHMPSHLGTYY
Conditions: protein: recombinant; tags: N-terminal GST; dsDNA, one strand shown. Put shortly: as §1

The target of test [5] is ELF1 (Homo sapiens, UniProt P32519 1-619). Conditions: protein: recombinant; tags: N-terminal GST; dsDNA, one strand shown. In short, it runs like this: as §1
Chain of ELF1 (P32519 whole entry): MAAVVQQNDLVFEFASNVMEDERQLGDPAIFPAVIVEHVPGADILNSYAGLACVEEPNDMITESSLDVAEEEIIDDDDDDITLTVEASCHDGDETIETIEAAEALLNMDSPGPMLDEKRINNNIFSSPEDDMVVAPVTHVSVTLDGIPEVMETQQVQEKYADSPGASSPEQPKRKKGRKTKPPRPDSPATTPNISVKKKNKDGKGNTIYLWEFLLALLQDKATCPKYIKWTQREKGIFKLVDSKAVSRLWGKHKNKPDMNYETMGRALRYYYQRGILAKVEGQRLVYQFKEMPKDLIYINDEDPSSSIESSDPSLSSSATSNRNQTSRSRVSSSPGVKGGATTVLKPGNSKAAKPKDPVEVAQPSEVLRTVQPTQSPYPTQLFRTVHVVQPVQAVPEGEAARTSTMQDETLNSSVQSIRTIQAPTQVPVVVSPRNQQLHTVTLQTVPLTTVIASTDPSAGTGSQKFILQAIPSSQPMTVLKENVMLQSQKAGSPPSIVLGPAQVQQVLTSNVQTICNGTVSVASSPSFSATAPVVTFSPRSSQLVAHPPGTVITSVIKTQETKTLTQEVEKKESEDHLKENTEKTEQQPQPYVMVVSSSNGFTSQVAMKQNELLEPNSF
Test [6] deals with T5, EHF (Homo sapiens, UniProt Q9NZC4 1-300).
T5 sequence: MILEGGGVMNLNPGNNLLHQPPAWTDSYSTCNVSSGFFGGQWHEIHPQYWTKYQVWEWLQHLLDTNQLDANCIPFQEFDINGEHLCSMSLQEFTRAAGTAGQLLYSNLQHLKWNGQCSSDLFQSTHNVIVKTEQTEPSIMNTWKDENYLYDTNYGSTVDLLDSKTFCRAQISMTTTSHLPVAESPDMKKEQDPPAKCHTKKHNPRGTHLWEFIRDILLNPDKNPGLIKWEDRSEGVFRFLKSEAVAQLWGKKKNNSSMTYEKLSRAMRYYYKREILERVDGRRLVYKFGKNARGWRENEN
Conditions: protein: recombinant; tags: N-terminal GST; dsDNA, one strand shown. In short, it runs like this:
as §1

Test [7] concerns the target SPI1 (Homo sapiens, UniProt P17947 1-270). To be noted: protein: recombinant; tags: N-terminal GST; dsDNA, one strand shown. In short, it runs like this: as §1
Test [8] concerns the target SPIB (Homo sapiens, UniProt Q01892 1-262). To be noted: protein: recombinant; tags: N-terminal GST; dsDNA, one strand shown. In short, it runs like this:
as §1

Test [9] addresses T6, ELK3 (Homo sapiens, UniProt P41970 1-407).
T6 sequence: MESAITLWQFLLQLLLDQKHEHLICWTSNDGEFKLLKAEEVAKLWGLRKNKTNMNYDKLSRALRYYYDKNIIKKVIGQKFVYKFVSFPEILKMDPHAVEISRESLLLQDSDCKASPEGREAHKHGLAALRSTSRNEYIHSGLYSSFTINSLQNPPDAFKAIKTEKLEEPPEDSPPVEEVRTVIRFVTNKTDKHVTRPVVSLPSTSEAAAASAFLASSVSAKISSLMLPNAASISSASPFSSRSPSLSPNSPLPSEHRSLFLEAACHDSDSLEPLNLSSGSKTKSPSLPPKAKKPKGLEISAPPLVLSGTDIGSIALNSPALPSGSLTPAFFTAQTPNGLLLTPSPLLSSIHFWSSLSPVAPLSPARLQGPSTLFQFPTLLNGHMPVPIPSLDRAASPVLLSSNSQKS
Conditions: protein: recombinant; tags: N-terminal GST; dsDNA, one strand shown. In short, it runs like this: as §1

Test [10] deals with T7, FEV (Homo sapiens, UniProt Q99581 1-238).
T7 sequence: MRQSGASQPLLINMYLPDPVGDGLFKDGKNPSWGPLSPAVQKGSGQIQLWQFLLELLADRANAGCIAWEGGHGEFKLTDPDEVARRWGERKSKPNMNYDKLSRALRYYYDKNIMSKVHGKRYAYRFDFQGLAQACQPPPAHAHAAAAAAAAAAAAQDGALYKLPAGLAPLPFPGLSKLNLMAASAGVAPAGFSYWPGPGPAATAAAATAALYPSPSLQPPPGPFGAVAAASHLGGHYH
Conditions: protein: recombinant; tags: N-terminal GST; dsDNA, one strand shown. Put shortly: as §1

Test [11] deals with ETV5 (Homo sapiens, UniProt P41161 1-510). To be noted: protein: recombinant; tags: N-terminal GST; dsDNA, one strand shown. In short, it runs like this:
as §1

Test [12] has as its target HSF1 (Homo sapiens, UniProt Q00613 1-529). Conditions: protein: recombinant; tags: N-terminal GST; chain copies: 3; dsDNA, one strand shown. In short, it runs like this:
as §1

Test [13] deals with T8, SPIC (Homo sapiens, UniProt Q8N5J4 1-248).
T8 sequence: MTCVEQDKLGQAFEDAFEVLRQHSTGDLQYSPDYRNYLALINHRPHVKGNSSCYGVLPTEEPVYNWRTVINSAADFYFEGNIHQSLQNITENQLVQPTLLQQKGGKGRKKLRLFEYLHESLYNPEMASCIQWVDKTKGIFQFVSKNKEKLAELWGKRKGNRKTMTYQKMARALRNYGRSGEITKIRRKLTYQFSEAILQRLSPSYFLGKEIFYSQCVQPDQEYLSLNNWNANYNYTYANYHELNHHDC
Conditions: protein: recombinant; tags: N-terminal GST; dsDNA, one strand shown. In short, it runs like this: as §1

Test [14] addresses ELF4 (Homo sapiens, UniProt Q99607 1-663). To be noted: protein: recombinant; tags: N-terminal GST; dsDNA, one strand shown. In short, it runs like this:
as §1

Test [15] has as its target T9, ELK4 (Homo sapiens, UniProt P28324-2 1-405).
T9 sequence: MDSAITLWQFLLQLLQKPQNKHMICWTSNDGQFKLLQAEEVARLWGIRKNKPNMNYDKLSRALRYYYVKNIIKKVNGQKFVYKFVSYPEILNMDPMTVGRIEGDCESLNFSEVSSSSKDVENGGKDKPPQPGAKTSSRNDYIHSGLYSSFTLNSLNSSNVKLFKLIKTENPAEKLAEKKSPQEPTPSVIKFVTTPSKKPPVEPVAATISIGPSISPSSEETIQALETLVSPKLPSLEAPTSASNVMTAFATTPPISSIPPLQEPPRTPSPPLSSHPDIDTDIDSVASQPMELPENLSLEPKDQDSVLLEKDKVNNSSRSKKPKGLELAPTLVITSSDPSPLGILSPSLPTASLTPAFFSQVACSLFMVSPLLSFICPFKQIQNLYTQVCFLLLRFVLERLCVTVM
Conditions: protein: recombinant; tags: N-terminal GST; dsDNA, one strand shown. In short, it runs like this: as §1

Test [16] deals with T10, ETV2 (Homo sapiens, UniProt O00321 1-342).
T10 sequence: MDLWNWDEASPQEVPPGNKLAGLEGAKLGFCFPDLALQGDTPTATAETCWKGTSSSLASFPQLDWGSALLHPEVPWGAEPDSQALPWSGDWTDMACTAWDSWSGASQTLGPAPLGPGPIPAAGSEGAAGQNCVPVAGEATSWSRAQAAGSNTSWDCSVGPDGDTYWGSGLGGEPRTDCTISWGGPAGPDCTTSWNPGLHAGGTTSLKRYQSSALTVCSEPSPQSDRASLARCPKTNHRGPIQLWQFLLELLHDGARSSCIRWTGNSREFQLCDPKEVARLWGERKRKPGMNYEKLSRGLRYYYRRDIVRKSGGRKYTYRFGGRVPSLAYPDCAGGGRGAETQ
To be noted: protein: recombinant; tags: N-terminal GST; dsDNA, one strand shown. Put shortly: as §1

Test [17] has as its target T11, ELF3 (Homo sapiens, UniProt P78545 1-371).
T11 sequence: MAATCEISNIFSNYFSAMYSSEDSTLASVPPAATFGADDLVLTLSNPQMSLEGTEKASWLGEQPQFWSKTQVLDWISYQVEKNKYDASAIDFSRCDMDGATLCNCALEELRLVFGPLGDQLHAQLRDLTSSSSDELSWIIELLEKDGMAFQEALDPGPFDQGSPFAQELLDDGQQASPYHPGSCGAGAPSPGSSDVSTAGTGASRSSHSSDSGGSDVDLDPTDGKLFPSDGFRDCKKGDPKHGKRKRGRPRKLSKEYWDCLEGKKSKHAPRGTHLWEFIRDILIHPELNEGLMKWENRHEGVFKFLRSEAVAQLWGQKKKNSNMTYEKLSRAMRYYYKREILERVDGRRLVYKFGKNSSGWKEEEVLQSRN
Conditions: protein: recombinant; tags: N-terminal GST; dsDNA, one strand shown. In short, it runs like this:
as §1

In test [18] the target is CRX (Homo sapiens, UniProt O43186 1-299). Conditions: protein: recombinant; tags: N-terminal GST; dsDNA, one strand shown. In short, it runs like this:
as §1

In test [19] the target is ETV1 (Homo sapiens, UniProt P50549 1-477). Conditions: protein: recombinant; tags: N-terminal GST; dsDNA, one strand shown. Put shortly:
as §1

Chain of HSF1 (Q00613 whole entry): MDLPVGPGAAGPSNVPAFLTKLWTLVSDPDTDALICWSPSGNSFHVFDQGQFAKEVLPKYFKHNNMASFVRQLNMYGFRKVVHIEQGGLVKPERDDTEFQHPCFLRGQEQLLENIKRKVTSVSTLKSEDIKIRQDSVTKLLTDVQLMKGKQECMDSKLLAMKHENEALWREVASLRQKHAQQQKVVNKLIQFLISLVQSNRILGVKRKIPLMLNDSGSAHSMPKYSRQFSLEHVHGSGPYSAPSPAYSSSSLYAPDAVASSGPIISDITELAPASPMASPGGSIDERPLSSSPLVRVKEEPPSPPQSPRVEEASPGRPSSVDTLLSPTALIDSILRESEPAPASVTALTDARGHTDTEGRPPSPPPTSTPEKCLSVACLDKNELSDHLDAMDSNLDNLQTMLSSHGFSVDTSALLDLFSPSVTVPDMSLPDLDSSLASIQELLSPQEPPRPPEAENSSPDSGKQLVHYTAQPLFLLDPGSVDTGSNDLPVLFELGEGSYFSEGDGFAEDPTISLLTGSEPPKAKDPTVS
Chain of ETV1 (P50549 whole entry): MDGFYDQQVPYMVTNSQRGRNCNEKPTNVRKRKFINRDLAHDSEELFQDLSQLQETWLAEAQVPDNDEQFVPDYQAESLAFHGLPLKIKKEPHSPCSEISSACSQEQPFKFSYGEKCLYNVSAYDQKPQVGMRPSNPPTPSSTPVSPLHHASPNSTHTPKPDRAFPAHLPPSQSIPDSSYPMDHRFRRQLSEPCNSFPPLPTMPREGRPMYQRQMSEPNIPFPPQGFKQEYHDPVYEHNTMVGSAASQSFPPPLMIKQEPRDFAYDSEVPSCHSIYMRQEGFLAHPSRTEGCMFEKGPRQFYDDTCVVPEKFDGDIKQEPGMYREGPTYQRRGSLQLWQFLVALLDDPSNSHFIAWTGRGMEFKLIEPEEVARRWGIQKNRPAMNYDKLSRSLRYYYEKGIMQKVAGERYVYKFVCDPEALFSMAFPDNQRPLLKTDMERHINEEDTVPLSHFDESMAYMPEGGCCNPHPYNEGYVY
Chain of CRX (O43186 whole entry): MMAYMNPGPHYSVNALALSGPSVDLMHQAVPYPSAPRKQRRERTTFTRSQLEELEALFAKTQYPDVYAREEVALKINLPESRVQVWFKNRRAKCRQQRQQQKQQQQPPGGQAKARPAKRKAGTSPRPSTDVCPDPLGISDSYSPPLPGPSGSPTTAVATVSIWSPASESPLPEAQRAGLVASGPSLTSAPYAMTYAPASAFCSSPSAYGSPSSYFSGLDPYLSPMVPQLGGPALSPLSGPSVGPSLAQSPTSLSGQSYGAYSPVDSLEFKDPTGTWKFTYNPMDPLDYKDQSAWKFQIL
Chain of ETV5 (P41161 whole entry): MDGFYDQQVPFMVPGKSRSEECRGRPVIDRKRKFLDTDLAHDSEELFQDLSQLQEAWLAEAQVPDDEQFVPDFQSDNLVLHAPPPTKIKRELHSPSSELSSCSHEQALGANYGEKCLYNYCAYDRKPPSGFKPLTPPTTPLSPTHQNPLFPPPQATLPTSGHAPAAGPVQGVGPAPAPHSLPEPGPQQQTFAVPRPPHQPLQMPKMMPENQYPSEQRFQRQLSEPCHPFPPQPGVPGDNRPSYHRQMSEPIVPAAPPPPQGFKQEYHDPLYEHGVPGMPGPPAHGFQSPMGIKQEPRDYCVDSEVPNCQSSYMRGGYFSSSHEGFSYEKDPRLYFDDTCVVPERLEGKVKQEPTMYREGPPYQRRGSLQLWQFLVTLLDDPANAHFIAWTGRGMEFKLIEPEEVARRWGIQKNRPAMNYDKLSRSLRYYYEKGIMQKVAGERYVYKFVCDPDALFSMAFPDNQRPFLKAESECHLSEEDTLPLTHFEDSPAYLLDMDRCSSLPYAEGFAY
Chain of ELF4 (Q99607 whole entry): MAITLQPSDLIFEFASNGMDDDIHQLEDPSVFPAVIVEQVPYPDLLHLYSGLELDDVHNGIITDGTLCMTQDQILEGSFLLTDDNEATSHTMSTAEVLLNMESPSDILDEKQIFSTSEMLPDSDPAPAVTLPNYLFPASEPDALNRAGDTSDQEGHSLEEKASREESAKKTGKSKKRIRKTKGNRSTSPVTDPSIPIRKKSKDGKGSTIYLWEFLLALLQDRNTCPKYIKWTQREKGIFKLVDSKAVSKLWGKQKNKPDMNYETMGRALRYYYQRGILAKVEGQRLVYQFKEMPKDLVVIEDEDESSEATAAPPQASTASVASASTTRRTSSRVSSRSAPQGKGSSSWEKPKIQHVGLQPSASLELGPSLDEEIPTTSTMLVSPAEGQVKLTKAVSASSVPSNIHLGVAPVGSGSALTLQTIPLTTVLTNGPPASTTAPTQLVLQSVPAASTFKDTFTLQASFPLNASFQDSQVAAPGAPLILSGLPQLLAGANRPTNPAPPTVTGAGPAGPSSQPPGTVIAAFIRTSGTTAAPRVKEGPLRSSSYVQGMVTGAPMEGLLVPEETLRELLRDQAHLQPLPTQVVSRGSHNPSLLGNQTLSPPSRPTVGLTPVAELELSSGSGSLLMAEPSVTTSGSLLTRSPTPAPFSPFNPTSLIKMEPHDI
Chain of SPIB (Q01892 whole entry): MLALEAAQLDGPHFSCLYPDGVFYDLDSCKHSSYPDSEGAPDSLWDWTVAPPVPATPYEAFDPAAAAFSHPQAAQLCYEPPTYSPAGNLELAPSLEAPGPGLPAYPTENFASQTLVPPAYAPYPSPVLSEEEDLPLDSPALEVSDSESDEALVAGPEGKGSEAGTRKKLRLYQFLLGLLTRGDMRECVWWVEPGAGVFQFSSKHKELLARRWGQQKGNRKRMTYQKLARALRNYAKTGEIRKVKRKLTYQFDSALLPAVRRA

TAGCAA: the binding signal was 1.15 fold enrichment (6-mer frequency, TF over GST control) in [1]; 1.21 fold enrichment (6-mer frequency, TF over GST control) in test [2]; 1.21 fold enrichment (6-mer frequency, TF over GST control) in test [3]; 1.17 fold enrichment (6-mer frequency, TF over GST control) in test [4]; 1.23 fold enrichment (6-mer frequency, TF over GST control) in test [5]; 1.23 fold enrichment (6-mer frequency, TF over GST control) in [6]. Further, the binding signal in test [7] is 1.21 fold enrichment (6-mer frequency, TF over GST control); in test [8], 1.34 fold enrichment (6-mer frequency, TF over GST control); in [9], 1.24 fold enrichment (6-mer frequency, TF over GST control); in test [10], 1.17 fold enrichment (6-mer frequency, TF over GST control); in test [11] it was 1.33 fold enrichment (6-mer frequency, TF over GST control); in test [12], 1.59 fold enrichment (6-mer frequency, TF over GST control). The binding signal was 1.14 fold enrichment (6-mer frequency, TF over GST control) in test [13]; 1.34 fold enrichment (6-mer frequency, TF over GST control) in test [14]; 1.38 fold enrichment (6-mer frequency, TF over GST control) in [15]; 1.36 fold enrichment (6-mer frequency, TF over GST control) in test [16]; 1.36 fold enrichment (6-mer frequency, TF over GST control) in [17]; 1.46 fold enrichment (6-mer frequency, TF over GST control) in [18]. In test [19], the binding signal is 1.23 fold enrichment (6-mer frequency, TF over GST control).

(Values after publication PMC7862700, “An all-to-all approach to the identification of sequence-specific readers for epigenetic DNA modifications on cytosine”.)
